We go through 33 compounds from PubChem BioAssay (EPA / NIEHS).

The source made the active and inactive calls. Rule for the calls: active = hit-call score of the fitted dose curve at least 0.9, where 1 is the maximum; inactive = score below 0.9.

Read-out in the first experiment: Transforming growth factor beta 1 (TGFb1), TGFB1 (gene 7040)
The experiment can be described thus: BSK_BE3C_TGFb1: BioMAP Diversity Plus: BE3C Assay for Transforming growth factor beta 1 (TGFb1) Biomarker Activity (AID 2283036;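 for outcome: TGF-b1 protein level measured by ELISA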). The settings on record: primary human bronchial epithelial cells; actives raise or lower the signal. The gist of the method:
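In this human primary bronchial epithelial system, an ELISA quantified TGF-b1 one day after dosing. Endpoint changes in either direction were fitted relative to DMSO.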
On to `Cc1ccc2nc3sc(=O)sc3nc2c1`, for which the outcome was inactive.

Consider `OC(Cc1ccccc1Cl)(Cn1cncn1)C1(Cl)CC1` (stereo not given), for which the outcome was inactive.

In the case of `Cc1ccccc1OP(=O)(Oc1ccccc1)Oc1ccccc1`, the outcome was inactive.

In the case of `O=[N+]([O-])c1cccc2ccccc12`, the outcome was inactive.

On to `Oc1c(Cl)cc(Cl)cc1Cl`, for which the outcome was inactive.

As for `CCOC(=O)CCN(SN(C)C(=O)Oc1cccc2c1OC(C)(C)C2)C(C)C`, the result was inactive.

What is called AC50 is the concentration at which the activity in the assay is half-maximal. In the case of `OC(Cc1ccccc1Cl)(Cn1[nH]cnc1=S)C1(Cl)CC1` (stereo not given), the AC50 was 8.86 µM (active).

Take `CCOP(=O)(OCC)SCCSCC`: the result was inactive.

With `N#CCCC(Br)(C#N)CBr` (stereo not given), the concentration at half-maximal activity (AC50) was 20 µM (active).

For the compound `Cc1cc(C(C)(C)c2ccc(O)c(C)c2)ccc1O`, the concentration at half-maximal activity (AC50) was 10 µM (active).

In the case of `O=C(O)COc1cc(Cl)c(Cl)cc1Cl`, the outcome was inactive.

On to `O=[N+]([O-])c1ccc(Nc2ccccc2)cc1`, for which the result was inactive.

As for `Cc1ccccc1OP(=O)(Oc1ccccc1C)Oc1ccccc1C`, the AC50 is 11.4 µM (active).

As to `CCOC(=O)C(SP(=S)(OC)OC)c1ccccc1` (stereo not given), the result was inactive.

As to `CC(C)(C)c1cc([N+](=O)[O-])cc(C(C)(C)C)c1O`, the result was inactive.

Turning to `CC1(C)[C@H](C(=O)O[C@H](C#N)c2cccc(Oc3ccccc3)c2)[C@@H]1/C=C(\Cl)C(F)(F)F`, the outcome was inactive.

For `c1ccc(-c2cccc(-c3ccccc3)c2)cc1`, the result was inactive.

`Cc1ccc(OP(=O)(Oc2ccc(C)cc2C)Oc2ccc(C)cc2C)c(C)c1`: the result was inactive.

Take `CC(C)(C)c1ccccc1O`: the result was inactive.

In the case of `O=S(=O)(C(Cl)(Cl)Cl)C(Cl)(Cl)Cl`, the AC50 is 9.08 µM (active).

On to `C=CC(Cl)CCl` (stereo not given), for which the outcome was inactive.

Take `CCOP(=O)(OCC)OC(=CCl)c1ccc(Cl)cc1Cl`: the result was inactive.

With `COc1ccccc1N`, the outcome was inactive.

Turning to `CCN(CC)C(=O)C(Cl)=C(C)OP(=O)(OC)OC`, the outcome was inactive.

For the compound `CC(C=O)Cc1ccc2c(c1)OCO2` (stereo not given), the result was inactive.

As for `OCCN(CCO)CCO`, the outcome was inactive.

Consider `[Cl][Sn]([c]1ccccc1)([c]1ccccc1)[c]1ccccc1`, for which the outcome was inactive.

As to `C#CCOC(=O)/C=C(C)/C=C/CC(C)CCCC(C)C` (stereo not given), the result was inactive.

With `CN(C)C(=S)S`, the AC50 is 20 µM (active).

`CC(C)=CC1C(C(=O)OCc2cccc(Oc3ccccc3)c2)C1(C)C` (stereo not given): the result was inactive.

Consider `CCOP(=S)(OCC)OP(=S)(OCC)OCC`, for which the outcome was inactive.

`O=S(=O)(c1ccc(Cl)cc1)c1cc(Cl)c(Cl)cc1Cl`: the outcome was inactive.

`Cc1cc(C)cc(C)c1`: the result was inactive.

Read-out in the next experiment: Plasminogen activator inhibitor-1 (PAI1), SERPINE1 (gene 5054)
The experiment is described as follows: BSK_BE3C_PAI1: BioMAP Diversity Plus: BE3C Assay for Plasminogen activator inhibitor-1 (PAI1) Biomarker Activity (AID 2283037). The conditions noted are these: primary human bronchial epithelial cells; actives raise or lower the signal. The gist of the method:
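PAI-1 biomarker levels in treated human bronchial epithelial cells are determined by ELISA at 24 h. Both increases and decreases relative to DMSO are fitted.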
For the compound `OC(Cc1ccccc1Cl)(Cn1cncn1)C1(Cl)CC1` (stereo not given), the outcome was inactive.

Consider `O=[N+]([O-])c1cccc2ccccc12`, for which the result was inactive.

Regarding `N#CCCC(Br)(C#N)CBr` (stereo not given), the AC50 was 20 µM (active).

Take `O=[N+]([O-])c1ccc(Nc2ccccc2)cc1`: the outcome was inactive.

Turning to `Cc1ccccc1OP(=O)(Oc1ccccc1C)Oc1ccccc1C`, the half-maximal activity concentration (AC50) is 11 µM (active).

For the compound `CCOC(=O)C(SP(=S)(OC)OC)c1ccccc1` (stereo not given), the result was inactive.

For `c1ccc(-c2cccc(-c3ccccc3)c2)cc1`, the result was inactive.

In the case of `CC(C)(C)c1ccccc1O`, the result was inactive.

For the compound `CCOP(=O)(OCC)OC(=CCl)c1ccc(Cl)cc1Cl`, the result was inactive.

Consider `COc1ccccc1N`, for which the outcome was inactive.

Regarding `CCN(CC)C(=O)C(Cl)=C(C)OP(=O)(OC)OC`, the outcome was inactive.

In the case of `C#CCOC(=O)/C=C(C)/C=C/CC(C)CCCC(C)C` (stereo not given), the result was inactive.

Regarding `O=S(=O)(c1ccc(Cl)cc1)c1cc(Cl)c(Cl)cc1Cl`, the result was inactive.

For `Cc1cc(C)cc(C)c1`, the outcome was inactive.

Read-out in a further experiment: urokinase plasminogen activator (uPA), PLAU (gene 5328)
The experiment can be described thus: BSK_BE3C_uPA: BioMAP Diversity Plus: BE3C Assay for urokinase plasminogen activator (uPA) Biomarker Activity (AID 2283038).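 For outcome: uPA protein level quantified by ELISA in cell cultures; uPA read one day after compound addition.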 The settings on record: primary human bronchial epithelial cells; actives raise or lower the signal. The gist of the method: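 Bronchial epithelial cells (human, primary); chemical 24 h; uPA by ELISA; bidirectional fit vs DMSO. SRB (0.1%, after 10% TCA fixation, 560 nm) in parallel cultures for cytotoxicity.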
As for `Cc1ccc2nc3sc(=O)sc3nc2c1`, the result was inactive.

On to `OC(Cc1ccccc1Cl)(Cn1cncn1)C1(Cl)CC1` (stereo not given), for which the result was inactive.

As to `Cc1ccccc1OP(=O)(Oc1ccccc1)Oc1ccccc1`, the result was inactive.

Regarding `O=[N+]([O-])c1cccc2ccccc12`, the result was inactive.

As to `Oc1c(Cl)cc(Cl)cc1Cl`, the result was inactive.

Take `CCOC(=O)CCN(SN(C)C(=O)Oc1cccc2c1OC(C)(C)C2)C(C)C`: the result was inactive.

As to `OC(Cc1ccccc1Cl)(Cn1[nH]cnc1=S)C1(Cl)CC1` (stereo not given), the half-maximal activity concentration (AC50) is 20 µM (active).

`CCOP(=O)(OCC)SCCSCC`: the result was inactive.

As for `N#CCCC(Br)(C#N)CBr` (stereo not given), the AC50 is 20 µM (active).

In the case of `Cc1cc(C(C)(C)c2ccc(O)c(C)c2)ccc1O`, the result was inactive.

As for `O=C(O)COc1cc(Cl)c(Cl)cc1Cl`, the result was inactive.

Consider `O=[N+]([O-])c1ccc(Nc2ccccc2)cc1`, for which the result was inactive.

For the compound `Cc1ccccc1OP(=O)(Oc1ccccc1C)Oc1ccccc1C`, the result was inactive.

Turning to `CCOC(=O)C(SP(=S)(OC)OC)c1ccccc1` (stereo not given), the outcome was inactive.

`CC(C)(C)c1cc([N+](=O)[O-])cc(C(C)(C)C)c1O`: the outcome was inactive.

As to `CC1(C)[C@H](C(=O)O[C@H](C#N)c2cccc(Oc3ccccc3)c2)[C@@H]1/C=C(\Cl)C(F)(F)F`, the outcome was inactive.

As for `c1ccc(-c2cccc(-c3ccccc3)c2)cc1`, the result was inactive.

For `Cc1ccc(OP(=O)(Oc2ccc(C)cc2C)Oc2ccc(C)cc2C)c(C)c1`, the result was inactive.

Regarding `CC(C)(C)c1ccccc1O`, the result was inactive.

In the case of `O=S(=O)(C(Cl)(Cl)Cl)C(Cl)(Cl)Cl`, the AC50 is 5.31 µM (active).

As to `C=CC(Cl)CCl` (stereo not given), the outcome was inactive.

In the case of `CCOP(=O)(OCC)OC(=CCl)c1ccc(Cl)cc1Cl`, the result was inactive.

On to `COc1ccccc1N`, for which the result was inactive.

Take `CCN(CC)C(=O)C(Cl)=C(C)OP(=O)(OC)OC`: the outcome was inactive.

Regarding `CC(C=O)Cc1ccc2c(c1)OCO2` (stereo not given), the outcome was inactive.

Turning to `OCCN(CCO)CCO`, the outcome was inactive.

`[Cl][Sn]([c]1ccccc1)([c]1ccccc1)[c]1ccccc1`: the half-maximal activity concentration (AC50) is 0.27 µM (active).

`C#CCOC(=O)/C=C(C)/C=C/CC(C)CCCC(C)C` (stereo not given): the outcome was inactive.

For `CN(C)C(=S)S`, the AC50 was 30.2 µM (active).

Consider `CC(C)=CC1C(C(=O)OCc2cccc(Oc3ccccc3)c2)C1(C)C` (stereo not given), for which the result was inactive.

As to `CCOP(=S)(OCC)OP(=S)(OCC)OCC`, the result was inactive.

As for `O=S(=O)(c1ccc(Cl)cc1)c1cc(Cl)c(Cl)cc1Cl`, the outcome was inactive.

For the compound `Cc1cc(C)cc(C)c1`, the outcome was inactive.
